Read-out in assay [1]: Monocyte Chemoattractant Protein-1 (MCP1), CCL2 (gene 6347)
As to the kind of experiment: BSK_LPS_MCP1: BioMAP Diversity Plus: LPS Assay for Monocyte Chemoattractant Protein-1 (MCP1) Biomarker Activity (AID 2283081).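 For AC50: secreted MCP-1 protein quantified by ELISA in culture supernatant.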 The following applies: primary human HUVEC with PBMC; actives raise or lower the signal. Put shortly:
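Human umbilical vein endothelial cells co-cultured with PBMC, LPS-stimulated; secreted MCP-1 measured by ELISA 24 h after compound addition. Bidirectional curve fitting against DMSO baseline; SRB total-protein staining in parallel cultures for cytotoxicity.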

Assay [2] in a line: BSK_LPS_PGE2: BioMAP Diversity Plus: LPS Assay for Prostaglandin E2 (PGE2) Biomarker Activity (AID 2283082).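 For AC50: secreted prostaglandin E2 measured by ELISA in LPS-stimulated co-culture.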 The following applies: primary human HUVEC with PBMC; actives raise or lower the signal. Put shortly:
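Compounds were added to the LPS co-culture of endothelium and PBMC, and PGE2 was measured by ELISA after 24 h. Responses in either direction were fitted with DMSO as baseline.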

Read-out in assay [3]: Tissue Factor, F3 (gene 2152)
Put plainly: BSK_LPS_TissueFactor: BioMAP Diversity Plus: LPS Assay for Tissue Factor Biomarker Activity (AID 2283084). The following applies: primary human HUVEC with PBMC; actives raise or lower the signal. Put shortly: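 Human umbilical vein endothelial cells co-cultured with PBMC were dosed with compound. Cell-surface CD142 was measured by ELISA 24 h later. Activity was fitted bidirectionally against DMSO, with SRB total-protein staining in parallel cultures for cytotoxicity.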

Read-out in assay [4]: Tumor necrosis factor (Homo sapiens) (UniProt P01375)
As to the kind of experiment: BSK_LPS_TNFa: BioMAP Diversity Plus: LPS Assay for Tumour Necrosis Factor alpha (TNFa) Biomarker Activity (AID 2283085). The following applies: primary human HUVEC with PBMC; actives raise or lower the signal. The essentials: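 Cells (umbilical vein endothelium plus peripheral blood mononuclear cells) were dosed with chemical, incubated 24 h, then TNFa was quantified by ELISA; values derive from bidirectional fitting with DMSO as baseline.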

Read-out in assay [5]: Vascular cell adhesion molecule 1 (VCAM1), VCAM1 (gene 7412)
As to the kind of experiment: BSK_LPS_VCAM1: BioMAP Diversity Plus: LPS Assay for Vascular cell adhesion molecule 1 (VCAM1) Biomarker Activity (AID 2283086). The following applies: primary human HUVEC with PBMC; actives raise or lower the signal. Put shortly:
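Cells are dosed in an LPS-stimulated endothelial/mononuclear co-culture and, after 24 h, VCAM-1 is quantified by ELISA. Activity in either direction is fitted relative to the DMSO negative control.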

Read-out in assay [6]: CD38, CD38 (gene 952)
As to the kind of experiment: BSK_SAg_CD38: BioMAP Diversity Plus: SAg Assay for CD38 Biomarker Activity (AID 2283087). The following applies: primary human HUVEC with PBMC; actives raise or lower the signal. The essentials: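 CD38 quantified by ELISA (fluorescence) in a superantigen-activated endothelial cell–PBMC co-culture at 24 h post-dose. Activity fitted in both directions relative to DMSO; parallel SRB and Alamar Blue cytotoxicity read-outs.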

Read-out in assay [7]: CD40, CD40 (gene 958)
Put plainly: BSK_SAg_CD40: BioMAP Diversity Plus: SAg Assay for CD40 Biomarker Activity (AID 2283088). The following applies: primary human HUVEC with PBMC; actives raise or lower the signal. Put shortly:
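HUVEC plus PBMC co-culture, superantigen-activated, with CD40 read by ELISA 24 h after dosing. Curves fitted in both directions against DMSO. Overt cytotoxicity checked by parallel SRB total-protein staining.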

Read-out in assay [8]: CD69, CD69 (gene 969)
As to the kind of experiment: BSK_SAg_CD69: BioMAP Diversity Plus: SAg Assay for CD69 Biomarker Activity (AID 2283089).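 For AC50: cell surface CD69 protein quantified by ELISA with fluorescence detection.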 The following applies: primary human HUVEC with PBMC; actives raise or lower the signal. The essentials: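 Primary human vascular co-culture (umbilical vein endothelium with peripheral blood mononuclear cells) exposed to test chemical for 24 h. CD69 levels quantified by fluorescence ELISA; DMSO served as negative control for bidirectional fitting.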

Read-out in assay [9]: Monocyte Chemoattractant Protein-1 (MCP1), CCL2 (gene 6347)
Put plainly: BSK_SAg_MCP1: BioMAP Diversity Plus: SAg Assay for Monocyte Chemoattractant Protein-1 (MCP1) Biomarker Activity (AID 2283090). The following applies: primary human HUVEC with PBMC; actives raise or lower the signal. The essentials: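 Values derive from bidirectional fitting of ELISA-measured MCP1 against DMSO controls. Readings were taken 24 h after dosing human vascular endothelial cells co-cultured with peripheral blood mononuclear cells under superantigen stimulation.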

Read-out in assay [10]: E-selectin (Homo sapiens) (UniProt P16581)
Put plainly: BSK_SAg_Eselectin: BioMAP Diversity Plus: SAg Assay for Eselectin Biomarker Activity (AID 2283091). The following applies: primary human HUVEC with PBMC; actives raise or lower the signal. The essentials:
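Human umbilical vein endothelial cells co-cultured with peripheral blood mononuclear cells, SAg system. E-selectin is measured by ELISA 24 h after dosing and fitted bidirectionally against DMSO. Cytotoxicity is checked by SRB staining of parallel cultures.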

Read-out in assay [11]: Monokine induced gamma interferon (MIG), CXCL9 (gene 4283)
Put plainly: BSK_SAg_MIG: BioMAP Diversity Plus: SAg Assay for Monokine induced gamma interferon (MIG) Biomarker Activity (AID 2283092). The following applies: primary human HUVEC with PBMC; actives raise or lower the signal. The essentials: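 Endothelial cells and PBMC were co-cultured, exposed to test chemicals, and sampled 24 h later. MIG was measured by ELISA, and responses were fitted in both directions relative to DMSO.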

Assay [12] in a line: BSK_SAg_PBMCCytotoxicity: PBMC Cytotoxicity Assessment in the BioMAP Diversity Plus: SAg Assay (AID 2283093).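 For AC50: PBMC superantigen activated with SEB plus TSST-1 one hour after compound addition.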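 Note: fitted both ways against DMSO so a hit may be loss or gain of signal.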 The following applies: primary human HUVEC with PBMC. The essentials:
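PBMC viability by Alamar Blue reduction, fluorescence read at 546/580 nm after 6 h dye exposure. Cells were dosed 1 h before SEB plus TSST-1 activation (20 ng/mL final each), then held 90 h; endothelial/PBMC human co-culture.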

A short description of assay [13]: BSK_SAg_Proliferation: Cell Proliferation Assessment in the BioMAP Diversity Plus: SAg Assay (AID 2283095).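 Note: relative cell number as total protein by SRB absorbance in sub-confluent culture.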 The following applies: primary human HUVEC with PBMC. Put shortly: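 Absorbance of sulforhodamine B at 560 nm reports total protein in a human vascular endothelial/PBMC co-culture after 96 h chemical exposure. Gain or loss of signal is fitted in both directions against DMSO.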

A short description of assay [14]: BSK_SAg_SRB: Viability Assessment in the BioMAP Diversity Plus: SAg Assay (AID 2283096).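 Note: cells read one day after compound addition; hits may be either gain or loss of signal compared with DMSO.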 The following applies: primary human HUVEC with PBMC. Put shortly: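 Compounds were added to a human vascular co-culture of umbilical vein endothelium and PBMC. After 24 h, parallel cultures were fixed with 10% TCA, stained with 0.1% sulforhodamine B and read at 560 nm. Gain or loss of signal was fitted relative to DMSO.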

Read-out in assay [15]: Macrophage colony-stimulating factor (MCSF), CSF1 (gene 1435)
Put plainly: BSK_LPS_MCSF: BioMAP Diversity Plus: LPS Assay for Macrophage colony-stimulating factor (MCSF) Biomarker Activity (AID 2283083). The following applies: primary human HUVEC with PBMC; actives raise or lower the signal. The essentials: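 HUVEC–PBMC co-culture, M-CSF measured by ELISA 24 h after chemical dosing. Fitted in both directions relative to DMSO as negative control; overt cytotoxicity assessed by SRB total-protein staining in parallel cultures.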

Read-out in assay [16]: Interleukin-8 (IL8), CXCL8 (gene 3576)
As to the kind of experiment: BSK_SAg_IL8: BioMAP Diversity Plus: SAg Assay for Interleukin-8 (IL8) Biomarker Activity (AID 2283094). The following applies: primary human HUVEC with PBMC; actives raise or lower the signal. Put shortly: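 Chemicals were dosed onto a human endothelial–PBMC co-culture, and IL-8 was quantified by ELISA after 24 h. Both increases and decreases were fitted relative to DMSO.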

Some compounds were tested as several samples or in several runs, with calls that do not always agree. The source made the active and inactive calls. Rule for the calls: active = hit-call score of the fitted dose curve at least 0.9, where 1 is the maximum; inactive = score below 0.9.

Tumor necrosis factor (Homo sapiens), sequence (P01375 whole entry, looked up): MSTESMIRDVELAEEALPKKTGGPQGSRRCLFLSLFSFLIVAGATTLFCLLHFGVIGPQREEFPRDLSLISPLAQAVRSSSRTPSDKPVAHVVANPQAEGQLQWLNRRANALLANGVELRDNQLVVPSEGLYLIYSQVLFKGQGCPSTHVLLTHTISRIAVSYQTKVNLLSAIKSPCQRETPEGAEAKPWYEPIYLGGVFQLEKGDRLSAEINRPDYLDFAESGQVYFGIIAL
E-selectin (Homo sapiens), sequence (P16581 whole entry, looked up): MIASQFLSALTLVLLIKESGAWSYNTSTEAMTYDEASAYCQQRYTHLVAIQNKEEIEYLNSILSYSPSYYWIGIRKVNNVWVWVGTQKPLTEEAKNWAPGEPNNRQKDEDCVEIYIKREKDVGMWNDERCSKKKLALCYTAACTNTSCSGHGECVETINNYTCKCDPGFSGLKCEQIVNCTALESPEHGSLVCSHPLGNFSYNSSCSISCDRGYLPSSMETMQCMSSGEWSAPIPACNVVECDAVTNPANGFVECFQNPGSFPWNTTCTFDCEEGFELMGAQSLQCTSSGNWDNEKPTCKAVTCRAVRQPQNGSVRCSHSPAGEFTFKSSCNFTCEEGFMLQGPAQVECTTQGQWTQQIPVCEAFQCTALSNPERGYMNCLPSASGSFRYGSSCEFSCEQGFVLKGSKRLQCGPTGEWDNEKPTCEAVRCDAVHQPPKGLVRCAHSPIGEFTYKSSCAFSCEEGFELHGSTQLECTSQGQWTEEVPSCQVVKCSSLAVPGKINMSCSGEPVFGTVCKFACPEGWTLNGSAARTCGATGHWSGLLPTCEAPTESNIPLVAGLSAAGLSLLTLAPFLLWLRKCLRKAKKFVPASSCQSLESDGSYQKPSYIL

On to `CCCCCCCCCCCCCCCC(=O)OC/C=C(C)/C=C/C=C(C)/C=C/C1=C(C)CCCC1(C)C`, for which the outcome in [1], in assay [2], in assay [3], in assay [4], in assay [7] and in assay [9] was inactive. Moreover, the result in assay [10], in assay [11], in assay [12] and in assay [14] was inactive. The AC50 in assay [5] is 20 µM (active); in assay [6], 3.97 µM (active); in [8], 20 µM (active); in assay [13], 20 µM (active).
Take `CS(=O)(=O)c1ccc(C2=C(c3ccccc3)C(=O)OC2)cc1`: the outcome in [1], in assay [2], in [3], in assay [4], in assay [5] and in [6] was inactive. Further, the outcome in [7], in [8], in assay [9], in [10], in assay [11] and in assay [12] was inactive. The outcome in [13] and in assay [14] was inactive.
As to `CCCCCC(C=O)=Cc1ccccc1`, the half-maximal activity concentration (AC50) in assay [1] was 32.9 µM (active); in assay [2], 34 µM (active); in [15] it was 33.3 µM (active); in assay [5] it was 30.4 µM (active); in [12] it was 31 µM (active); in [13], 33.1 µM (active). The result in assay [3], in assay [4], in [6], in [7], in assay [8] and in assay [9] was inactive. Also, the outcome in assay [10], in [11], in assay [16] and in assay [14] was inactive.
Consider `CC1(C)C2=CCCC(C)(C)[C@]23CC[C@H]1C3`, for which the outcome in assay [1], in [2], in assay [3], in [4], in assay [5] and in assay [6] was inactive. Also, the outcome in assay [7], in [8], in assay [9], in assay [10], in [11] and in [16] was inactive. In addition, the outcome in assay [14] was inactive. The concentration at half-maximal activity (AC50) in assay [12] was 35.6 µM (active); in assay [13] it was 31.6 µM (active).
Regarding `O=C1OC2(c3ccccc31)c1ccc(O)c(Br)c1Oc1c2ccc(O)c1Br`, the AC50 is 20 µM (active) in assay [1]; 11.1 µM (active) in assay [2]; 20 µM (active) in [3]; 20 µM (active) in assay [5]; 20 µM (active) in assay [6]; 28.8 µM (active) in assay [7]. For the same molecule, the AC50 in [8] was 20 µM (active); in assay [9], 20 µM (active); in assay [10], 26 µM (active); in [13], 8.3 µM (active). The outcome in assay [4], in [11], in assay [12] and in assay [14] was inactive.
Take `C=C(C)C(=O)OCCOCCOCCOCCOC(=O)C(=C)C`: the result in [1], in assay [2], in assay [3], in assay [4], in [5] and in assay [6] was inactive. In addition, the result in [7], in assay [8], in assay [9], in assay [10], in assay [11] and in [12] was inactive. Besides, the outcome in assay [14] was inactive. In [13], the AC50 was 23.9 µM (active).
With `CCCCCCC(CO)CCCC` (stereo not given), the result in [1], in assay [2], in assay [3], in [4], in assay [5] and in assay [6] was inactive. Besides, the outcome in [7], in [8], in [9], in [10], in assay [11] and in [12] was inactive. Moreover, the result in assay [13] and in assay [14] was inactive. Besides, the concentration at half-maximal activity (AC50) in [13] was 37.3 µM (active).
On to `O=CN1CCOCC1`, for which the outcome in assay [1], in assay [2], in [3], in assay [4], in assay [5] and in assay [6] was inactive. In addition, the outcome in [7], in [8], in assay [9], in [10], in assay [11] and in assay [12] was inactive. The outcome in [13] and in assay [14] was inactive.
Take `CN(C)C(=O)Nc1ccc(Oc2ccc(Cl)cc2)cc1`: the outcome in [1], in assay [3], in assay [4], in assay [5], in [6] and in assay [7] was inactive. Further, the result in assay [8], in [9], in assay [10], in assay [11], in [12] and in assay [16] was inactive. Moreover, the outcome in assay [13] and in [14] was inactive. Further, the concentration at half-maximal activity (AC50) in assay [2] was 5.86 µM (active).
`CC(C)(N=C=O)c1cccc(C(C)(C)N=C=O)c1`: the result in [1], in assay [2], in assay [15], in assay [3], in assay [4] and in assay [5] was inactive. In addition, the result in [6], in assay [7], in assay [8], in [9], in [10] and in [11] was inactive. The outcome in [13] and in assay [14] was inactive.
On to `COc1ccc(CCN2CCC(Nc3nc4ccccc4n3Cc3ccc(F)cc3)CC2)cc1`, for which the outcome in assay [1], in assay [2], in assay [3], in assay [4], in assay [5] and in assay [7] was inactive. Also, the outcome in [9], in [10] and in assay [11] was inactive. The AC50 in assay [6] is 5 µM (active); in [8] it was 5 µM (active); in assay [12], 6.91 µM (active); in assay [16], 2.39 µM (active); in [13], 6.38 µM (active); in assay [14] it was 5 µM (active).
On to `Cc1cc(CCC(=O)OCCOCCOCCOC(=O)CCc2cc(C)c(O)c(C(C)(C)C)c2)cc(C(C)(C)C)c1O`, for which the result in assay [1], in assay [2], in assay [15], in [3], in assay [4] and in assay [5] was inactive. The result in [6], in assay [7], in assay [8], in assay [9], in assay [10] and in [11] was inactive. Moreover, the results for the AC50 in assay [12], in assay [13] and in assay [14] were 25.2 µM (active), 25.3 µM (active) and 32.2 µM (active), respectively.
